Hit rate of the full screen: of about 300,000 compounds, about 65 (0.02%) were called active.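 The calls were made as follows: active = lowest replicate activity score at least 50, where 100 means six control SD above control mean; inconclusive = lowest score under 50 but half or more replicates reach 50; inactive = the rest.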 Many of the other results were omitted from the sample, so actives are more common in it than they were.
experiment: polyadenylation inhibitors in yeast reporter cells, primary screen, luminescence, S. cerevisiae (AID 1875);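 also: yeast exposed to compound for 9 h at 30 °C; higher score means more reporter readthrough which indicates perturbed polyadenylation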; conditions: S. cerevisiae SKY197-pL101 polyadenylation reporter, beta-gal luminescence; at 12 µM; hits give high values; efflux-impaired pdr1/pdr3 knockout yeast; score 100 = 6 SD above DMSO

Activity score, inactive:
CC(C)(C)C(=O)NC1CC2CCCC(C1)N2C(=O)Nc1ccccc1F (configuration not stated) 0.739%
Cc1ccc(C)c(N2CCN(C(=O)CCCCCn3c(=S)[nH]c4ccc(N5CCOCC5)cc4c3=O)CC2)c1 13.3%
O=C(c1snnc1-c1ccccc1)N1CCOCC1 18.7%
COc1cccc(CNS(=O)(=O)c2cc3c(cc2C)n(C)c(=O)c(=O)n3C)c1 -4.51%
Cc1ccc(-n2nc(N)c3c(=O)oc(N(C)C)nc32)cc1 -13.9%
CCCC[C@@H]1CN=C(N)N1CCCC 6.9%
CC(=O)Nc1ccc(NC(=O)CS(=O)(=O)c2cn(CC(=O)N3CCCCC3)c3ccccc23)cc1 4.41%
COc1cc(NC(=O)c2cncc(-c3ccc(C#N)cc3)c2)cc(C(=O)Nc2cccc(C(F)(F)F)c2)c1 -7.7%
COc1ccc(C2/C=C\CN(S(=O)(=O)c3cccs3)CC(=O)N2Cc2ccc(F)cc2)cc1 (configuration not stated) 1.94%
CCOc1ccccc1OCCCNCc1ccccc1 14.2%
Cc1nnc(SC(C)C(=O)Nc2ccc(S(=O)(=O)NC3CCCCC3)cc2)s1 (configuration not stated) -4.69%
O=C(Nc1ccccc1N1CCOCC1)c1ccc(OCc2cscn2)cc1 3%
CCCCn1c(N)c(N(CCOC)C(=O)CSCC(=O)Nc2cccc(C)c2)c(=O)[nH]c1=O 10.8%
Cc1ccc(OCC(=O)NCCCNC(=O)c2cccnc2)cc1C 0.135%
Nc1c(C(=O)c2cccs2)sc2nsc(SCCN3CCCCC3)c12 -10.6%
Cc1ccc(NC(=O)C(=O)NCC2CCN(C(=O)c3cccc([N+](=O)[O-])c3)CC2)cc1 15.6%
CN(C)Cc1c(O)ccc2c(=O)c(-c3ccccc3Cl)coc12 8.63%
S=c1[nH]cc(-c2ccc(Cl)cc2)n1-c1ccccc1 -13.1%
COC(=O)Nc1ccc(S(=O)(=O)N(C)CC(F)(F)C(F)F)cc1 3.96%
N#CCSc1nc2ccc(N3CCOCC3)cc2c(=O)n1CCc1ccccc1 -15.9%
COc1cc(OC)c(-n2cc(-c3ccc(Cl)cc3)[nH]c2=O)cc1Cl -4.07%
COc1ccc(Cl)cc1NC(=O)Cn1nc(-c2ccc(C)cc2)n(C)c1=S -3.37%
O=C(NCc1ccccc1Cl)NC(=O)c1csc([N+](=O)[O-])c1 8.38%
CCc1ccc2nc3sc(C(=O)Nc4nnc(CC)s4)c(N)c3cc2c1 34.8%
CC(=O)c1ccc(S(=O)(=O)N2CCN(c3nc4c(C)c(C)ccc4cc3C#N)CC2)cc1 13.6%
CCOc1ccc(C2c3[nH]c4ccccc4c3CCN2Cc2cccn2-c2ncccn2)cc1 (configuration not stated) 0.986%
O=C(NC(Cc1ccccc1)C(=O)N1CCCC(C(F)(F)F)C1)c1ccccc1 (configuration not stated) 5.98%
CCN(CC)Cc1c(C(=O)N/N=C/c2cccc(OCc3ccc(F)cc3)c2)nnn1-c1nonc1N -15.4%
O=C1OCC2=C1C(c1ccccc1)CC(=O)N2c1cccc(F)c1 (configuration not stated) 19.6%
Cc1cccn2c(CN(C)C3CCCc4ccccc43)c(C(=O)N3CCOCC3)nc12 (configuration not stated) 10.7%
CC(C)Cc1nn2c(=O)cc(O)nc2s1 4.85%
Cc1[nH]n(C(N)=S)c(=O)c1N=Nc1ccc(Cl)cc1Cl -14.2%
COC(=O)c1ccccc1NC(=O)CN(Cc1ccc(Cl)cc1)S(C)(=O)=O -7.02%
Cn1ncc(N2CCN(S(=O)(=O)c3ccc(Br)cc3)CC2)c(Cl)c1=O 13.7%
CCN(CC)c1ccc(C(=O)Nn2c(C)nc3ccccc3c2=O)cc1 -0.748%
COC(=O)CSc1ccc2nnc(CCNS(=O)(=O)c3ccc(C)cc3)n2n1 6.76%
O=C(COC(=O)Cc1ccccc1F)NNC(=O)c1ccc(Cl)cc1 0.16%
CCc1ccc(-c2nn(-c3ccccc3)cc2CSC(=N)N)cc1 0.301%
CCOc1ccc(S(=O)(=O)NCc2ccc3c(c2)OCO3)cc1C 12.5%
CC(C)(C)c1ccccc1NC(=O)CN1C(=O)NC2(CCCC2)C1=O 9.67%
Cc1ccccc1N1C(=O)C(Oc2ccc(Cl)cc2)C1CNCC1CCCO1 (configuration not stated) -13.7%
CN(C(=O)C1CCN(c2ncnc3c2nc2n3CCCCC2)CC1)C1CCCCC1 5.63%
CCC(Cc1ccccc1)NC(=O)C1CCCCC1 (configuration not stated) 15.5%
O=C(CSc1ccccn1)Nc1nc2c(ccc3ccccc32)s1 -14.3%
CN1CCN(C(=O)C(=O)c2cn(CC(=O)N3CCCC3)c3ccccc23)CC1 17%
COc1cccc(-n2c(=S)sc3c(=O)n(-c4ccccc4C)c(SCC(=O)O)nc32)c1 27.3%
COc1ccc(NC(=O)COc2ccc(C(=O)c3ccc(F)cc3)cc2)cc1S(N)(=O)=O 7.67%
Cn1nccc1/C=N\NC(=O)c1ccc(Cl)cc1 7.4%
Cc1c(Nc2nc3ccccc3nc2NS(=O)(=O)c2cccs2)c(=O)n(-c2ccccc2)n1C -9.51%
COc1ccc(NC(=O)c2cccc(Cl)c2)c[n+]1[O-] 10.9%
O=C1c2ccccc2C(=O)N1Cc1cc(-c2ccccc2Cl)no1 16.1%
CC1CC(NC(=O)/C(C#N)=C/c2ccc[nH]2)CC(C)(C)C1 (configuration not stated) -5.8%
O=S(=O)(NCCc1ccc(Cl)cc1)c1cccs1 14.8%
FC(F)(F)c1cc(C(F)(F)F)c2ccc(N3CCN(c4ccccc4)CC3)nc2n1 -28.1%
CCCCn1c(N)c(N(CCOC)C(=O)c2cccc(OCc3ccccc3)c2)c(=O)[nH]c1=O -6.78%
COCCNC(=S)N1CCN(C)CC1 -14.8%
Cc1c(Br)cc(C(=O)N2CCCCCC2)c(C)c1C -12.8%
